# Measurements from PubChem BioAssay (Tox21).
# Inconclusive results are not listed. A call without a number means that no potency is given here. A number with no mark means an inactive call. Calls of active or inactive are those of the source. Unless noted, calls follow the shape of the dose curve; as a rule, active = well fitted curve in the direction sought with a large enough effect in the repeat runs; inconclusive = weak or mixed curves; inactive = no such curve, though single readings can be large; an effect the other way counts as inactive or inconclusive.
# What was measured:
# [1] = target: Retinoic acid receptor RXR-alpha (Homo sapiens) (UniProt P19793); assay: qHTS assay to identify small molecule agonists of the RXR signaling pathway (AID 1159527; calls by dose curve; also: nearly all actives have a fitted effect of over 35% in size; also: potency is read from the fitted curve at half-maximal effect)
# Retinoic acid receptor RXR-alpha (Homo sapiens), sequence (P19793 whole entry, looked up): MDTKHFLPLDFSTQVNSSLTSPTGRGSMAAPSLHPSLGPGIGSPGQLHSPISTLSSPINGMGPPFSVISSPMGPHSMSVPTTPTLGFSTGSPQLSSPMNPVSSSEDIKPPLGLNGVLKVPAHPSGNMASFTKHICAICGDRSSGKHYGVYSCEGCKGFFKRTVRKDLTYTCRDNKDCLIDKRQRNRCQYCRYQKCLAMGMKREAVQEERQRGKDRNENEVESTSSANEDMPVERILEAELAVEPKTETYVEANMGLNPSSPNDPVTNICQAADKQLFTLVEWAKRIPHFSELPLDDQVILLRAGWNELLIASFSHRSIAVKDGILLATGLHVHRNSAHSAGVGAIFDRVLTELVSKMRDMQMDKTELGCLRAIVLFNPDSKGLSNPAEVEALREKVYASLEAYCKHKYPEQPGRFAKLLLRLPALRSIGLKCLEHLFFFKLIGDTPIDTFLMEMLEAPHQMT
# Method in brief: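 16 hr incubation of compound-treated RXR-alpha-UAS-bla HEK 293T cells (2% charcoal-stripped FBS, 37 C) preceded a 2 hr room-temperature LiveBLAzer FRET substrate step and blue/green fluorescence measurement.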
# [2] = qHTS assay to identify small molecule agonists of the RXR signaling pathway - cell viability counter screen (AID 1159529);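 also: HEK 293T cells carrying an RXR-alpha UAS beta-lactamase reporter; series mostly up to about 77 µM; nearly all actives have a fitted effect of over 50% in size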
# Method in brief: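 In this parallel viability measure, GeneBLAzer RXR-alpha HEK 293T cells (2% charcoal-stripped FBS) were given a 5 hr preincubation, treated with compounds 16 hr at 37 C, and read by CellTiter-Glo luminescence.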
# [3] = qHTS assay to identify small molecule antagonists of the retinoid acid receptor (RAR) signaling pathway - cell viability counter screen (AID 1159551); also: nearly all actives have a fitted effect of over 35% in size
# Method in brief: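 Cells (C3RL4) are plated, incubated overnight, dosed with compound in DMSO, then given retinol at 1 uM final. After 6 h at 37 C, CellTiter-Glo is added and luminescence read following 30 min at room temperature.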
# [4] = qHTS assay to identify small molecule antagonists of the estrogen related receptor (ERR) signaling pathway from Tox21 library - cell viability counter screen (AID 1224834); also: nearly all actives have a fitted effect of over 30% in size
# Method in brief: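 ERR cells, 2,000/well; 6 h settle at 37 C/5% CO2; pin-tool compound transfer in DMSO; 17.5 h at 37 C; CellTiter-Fluor, 30 min; fluorescence intensity.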
# [5] = qHTS assay to identify small molecule agonists of the constitutive androstane receptor (CAR) signaling pathway - cell viability counter screen (AID 1224836); also: series mostly up to about 92 µM; nearly all actives have a fitted effect of over 45% in size
# Method in brief: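 Using CellTiter-Fluor, viability of HepG2 cells harbouring hCAR and CYP2B6-2.2kb was measured following 23 h incubation with a 15-concentration compound series plus PK11195 (0.75 uM final).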
# [6] = qHTS assay to identify small molecule antagonists of the constitutive androstane receptor (CAR) signaling pathway - cell viability counter screen (AID 1224837); also: series mostly up to about 92 µM; nearly all actives have a fitted effect of over 45% in size
# Method in brief: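 Viability was measured with CellTiter-Fluor in a HepG2 line carrying stably transfected hCAR and a CYP2B6-2.2kb construct. Cells were exposed for 23 hr at 37 C to 15 compound concentrations with 50 nM CITCO as agonist.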
# [7] = target: Nuclear receptor subfamily 1 group I member 3 (Homo sapiens) (UniProt Q14994); assay: qHTS assay to identify small molecule antagonists of the constitutive androstane receptor (CAR) signaling pathway (AID 1224838);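 also: HepG2 cells stably expressing hCAR with CYP2B6 luciferase reporter stimulated by CITCO; nearly all actives have a fitted effect of over 40% in size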
# Nuclear receptor subfamily 1 group I member 3 (Homo sapiens), sequence (Q14994 whole entry, looked up): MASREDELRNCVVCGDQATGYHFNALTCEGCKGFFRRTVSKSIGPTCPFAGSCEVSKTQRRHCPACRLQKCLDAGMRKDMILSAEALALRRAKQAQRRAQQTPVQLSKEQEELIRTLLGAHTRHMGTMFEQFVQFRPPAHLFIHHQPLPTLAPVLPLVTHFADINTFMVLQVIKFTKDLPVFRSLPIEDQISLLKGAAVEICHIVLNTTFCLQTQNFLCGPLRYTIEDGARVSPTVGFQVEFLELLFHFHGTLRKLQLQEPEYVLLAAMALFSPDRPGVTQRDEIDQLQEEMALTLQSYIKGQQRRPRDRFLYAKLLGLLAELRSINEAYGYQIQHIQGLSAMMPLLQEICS
# Method in brief: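 Antagonist mode used CITCO at a final 50 nM to activate CAR in human hepatoma HepG2 cells carrying stable hCAR and a 2.2 kb CYP2B6 promoter-luciferase construct. Compounds were tested at 15 concentrations over 24 h, with luminescence as the end point.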
# [8] = qHTS assay to identify small molecule antagonists of the estrogen related receptor signaling pathway with the pleiotropic PPARgamma coactivator (PGC) from Tox21 10K library - cell viability counter screen (AID 1224840; active = well fitted cell-killing curve with a large enough effect in the repeat runs, not every such curve was filed as active; also: nearly all actives have a fitted effect of over 40% in size)
# Method in brief: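 Multiplexed viability counter screen in the PGC/ERR cell line: cells treated with DMSO-dissolved compounds for 17.5 hours at 37 C, then viability measured as CellTiter-Fluor fluorescence.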
# [9] = target: Thyrotropin receptor (Homo sapiens) (UniProt P16473); assay: qHTS assay to identify small molecule agonists of the thyroid stimulating hormone receptor (TSHR) signaling pathway (AID 1224843; calls by dose curve; also: nearly all actives have a fitted effect of over 45% in size)
# Thyrotropin receptor (Homo sapiens), sequence (P16473 whole entry, looked up): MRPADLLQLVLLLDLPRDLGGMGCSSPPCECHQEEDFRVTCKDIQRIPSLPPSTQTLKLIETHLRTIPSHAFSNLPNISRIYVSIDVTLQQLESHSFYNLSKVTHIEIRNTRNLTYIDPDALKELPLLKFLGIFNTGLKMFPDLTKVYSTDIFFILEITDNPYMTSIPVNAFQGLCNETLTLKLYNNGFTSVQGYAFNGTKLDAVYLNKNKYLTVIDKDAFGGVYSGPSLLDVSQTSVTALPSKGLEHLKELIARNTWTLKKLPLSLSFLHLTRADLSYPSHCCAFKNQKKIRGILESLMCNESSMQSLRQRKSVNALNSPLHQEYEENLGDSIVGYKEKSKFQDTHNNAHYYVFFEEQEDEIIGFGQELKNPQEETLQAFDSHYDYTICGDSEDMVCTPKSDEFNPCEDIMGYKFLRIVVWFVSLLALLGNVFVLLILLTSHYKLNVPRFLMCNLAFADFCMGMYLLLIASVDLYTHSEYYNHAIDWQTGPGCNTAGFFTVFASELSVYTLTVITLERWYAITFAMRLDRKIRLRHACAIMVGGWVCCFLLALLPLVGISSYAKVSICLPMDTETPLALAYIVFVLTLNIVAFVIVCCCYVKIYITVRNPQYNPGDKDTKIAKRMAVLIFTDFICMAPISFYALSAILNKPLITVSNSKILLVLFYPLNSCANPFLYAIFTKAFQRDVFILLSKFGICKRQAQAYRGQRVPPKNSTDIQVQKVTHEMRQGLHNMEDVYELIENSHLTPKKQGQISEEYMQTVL
# Method in brief: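 Compounds are titrated over 15 concentrations, in triplicate, onto TSHR-HEK293 cells seeded at 800/well. Plates sit 30 min at room temperature before cAMP-d2 and anti-cAMP cryptate are added; signal is read after a further hour.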
# [10] = qHTS assay to identify small molecule agonists of the hypoxia (HIF-1) signaling pathway - cell viability counter screen (AID 1224844; calls by dose curve; also: nearly all actives have a fitted effect of over 50% in size)
# Method in brief: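 Cytotoxicity was measured in parallel with the HRE-driven beta-lactamase readout: after 17 hrs of compound exposure at 37C, HRE-bla ME-180 cells received CellTiter-Glo and luminescence was recorded 30 min later.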
# [11] = qHTS assay to identify small molecule agonists of H2AX (AID 1224845; active = well fitted activation curve with a large enough effect in the signal ratio in the repeat runs, not every such curve was filed as active; the % refers to the signal ratio)
# Method in brief: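 Wild-type CHO-K1 cells plated overnight, then exposed 3 hr at 37C to compounds at 15 concentrations (0.76% DMSO). Lysed, then HTRF anti-pH2AX(S139)-cryptate/anti-H2AX-d2 detection after 24 hr at room temperature; emissions 665 and 620 nm.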
# [12] = target: Nuclear receptor subfamily 1 group I member 3 (Homo sapiens) (UniProt Q14994); assay: qHTS assay to identify small molecule agonists of the constitutive androstane receptor (CAR) signaling pathway (AID 1224839); also: series mostly up to about 92 µM; nearly all actives have a fitted effect of over 15% in size
# Method in brief: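 Double-stable HepG2 cells (hCAR, CYP2B6-2.2kb) seeded 4 h before compound addition. Exposure 24 h with 0.75 uM PK11195 final. Luciferase detected by ONE-Glo.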
# [13] = target: Luciferin 4-monooxygenase (Photinus pyralis) (UniProt P08659); assay: qHTS assay to identify small molecule inhibitors of firefly luciferase (AID 1224835); also: series mostly up to about 120 µM; nearly all actives have a fitted effect of over 25% in size
# Luciferin 4-monooxygenase (Photinus pyralis), sequence (P08659 whole entry, looked up): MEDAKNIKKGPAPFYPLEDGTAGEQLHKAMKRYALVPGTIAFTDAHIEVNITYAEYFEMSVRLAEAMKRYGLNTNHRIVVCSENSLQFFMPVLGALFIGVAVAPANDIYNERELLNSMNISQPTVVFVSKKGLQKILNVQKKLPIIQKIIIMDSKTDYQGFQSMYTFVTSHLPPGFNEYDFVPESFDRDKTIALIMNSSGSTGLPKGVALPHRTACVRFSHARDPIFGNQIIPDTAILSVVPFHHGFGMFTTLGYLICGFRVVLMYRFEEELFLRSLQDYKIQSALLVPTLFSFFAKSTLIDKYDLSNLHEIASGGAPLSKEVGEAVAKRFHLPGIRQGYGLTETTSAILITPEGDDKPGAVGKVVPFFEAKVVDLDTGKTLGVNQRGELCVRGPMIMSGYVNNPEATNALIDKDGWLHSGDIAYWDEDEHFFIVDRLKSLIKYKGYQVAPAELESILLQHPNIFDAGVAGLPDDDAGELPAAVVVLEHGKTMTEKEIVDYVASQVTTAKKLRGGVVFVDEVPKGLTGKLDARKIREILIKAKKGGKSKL
# Method in brief: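 Quantitative HTS format; KM concentrations of both substrates. Purified P. pyralis FLuc activity quantified from luminescence images.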
# [14] = qHTS assay to identify small molecule antagonists of the estrogen related receptor signaling pathway with the pleiotropic PPARgamma coactivator (PGC) from Tox21 10K library (AID 1224841; call rule not given here; also: series mostly up to about 92 µM; actives are mostly falling curves and most rising ones were filed inactive; nearly all actives have a fitted effect of over 50% in size)
# Method in brief: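 Steps: plate 2,000 PGC/ERR cells per well; incubate 6 h at 37 C with 5% CO2; transfer compounds from DMSO stocks by pin tool; incubate 18 h at 37 C; add One-Glo; measure luminescence 30 min later.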
# [15] = qHTS assay to identify small molecule agonists of the estrogen related receptor signaling pathway with the pleiotropic PPARgamma coactivator (PGC) from Tox21 10K library (AID 1224842); also: nearly all actives have a fitted effect of over 15% in size
# Method in brief: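 PGC/ERR reporter cells (NTP line) were seeded 2,000 per well, rested 6 h at 37 C/5% CO2, then pin-dosed with compounds in DMSO for 18 h at 37 C; luciferase read by One-Glo luminescence after 30 min at room temperature.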
# [16] = qHTS assay to identify small molecule antagonists of the retinoic acid receptor (RAR) signaling pathway (AID 1159552; also: nearly all actives have a fitted effect of over 50% in size)
# Method in brief: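 C3RL4 RARE-luc cells, overnight plating; retinol 1 uM final added right after compound; 6 hr 37 C; luciferase read at 30 min RT.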
# [17] = qHTS assay to identify small molecule agonists of the retinoic acid receptor (RAR) signaling pathway (AID 1159553)
# Method in brief: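 Seed C3RL4 reporter cells at 1,000 per well and incubate overnight at 37 C. Add compounds in DMSO, incubate 6 hr. Add luciferase reagent, wait 30 min at room temperature, read luminescence.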
Structure (SMILES),Potency [1],outcome [2],outcome [3],Potency [4],Potency [5],Potency [6],outcome [7],outcome [8],Potency [9],outcome [10],outcome [11],Potency [12],Potency [13],Potency [14],outcome [15],outcome [16],Potency [17]
CC(C)NCC(O)COc1cccc2[nH]ccc12 (stereo unspecified),inactive,inactive,inactive,inactive,inactive,inactive,inactive,inactive,inactive,inactive,inactive,,,,,,
CC(C)NCC(O)COc1ccc(COCCOC(C)C)cc1 (stereo unspecified),inactive,inactive,inactive,,inactive,inactive,inactive,inactive,inactive,inactive,inactive,inactive,,,,,
OCCN(CCO)c1cccc(Cl)c1,inactive,inactive,inactive,inactive,inactive,inactive,inactive,inactive,inactive,inactive,inactive,inactive,,,,,
CCCCC(CC)COCCO (stereo unspecified),inactive,inactive,inactive,,inactive,inactive,inactive,inactive,inactive,inactive,inactive,inactive,inactive,inactive,inactive,,
COc1ccc(S(=O)(=O)N2c3ccc(Cl)cc3[C@@](O)(c3ccccc3Cl)[C@H]2C(=O)N2CCC[C@@H]2C(N)=O)cc1OC,inactive,inactive,inactive,inactive,inactive,inactive,,inactive,,,inactive,,inactive,,,,
FC(F)(F)c1ccccc1-n1ccnc1,inactive,inactive,inactive,inactive,inactive,inactive,inactive,inactive,,,inactive,inactive,,,,,
Cc1cccc(C)c1NC(=O)c1ccccc1C(=O)O,inactive,inactive,inactive,,inactive,inactive,inactive,inactive,inactive,,inactive,inactive,,inactive,inactive,,
Cc1ccccc1N=O,inactive,inactive,inactive,inactive,inactive,inactive,,inactive,,inactive,inactive,,inactive,inactive,inactive,,
CCN(C)C(=O)Oc1cccc([C@H](C)N(C)C)c1,inactive,inactive,inactive,inactive,inactive,inactive,inactive,inactive,,inactive,inactive,,inactive,,,,
C=C(C)C(=O)OCc1ccccc1,inactive,inactive,inactive,,inactive,inactive,inactive,,,,inactive,inactive,inactive,inactive,inactive,,
Nc1nnc(-c2cccc(Cl)c2Cl)c(N)n1,inactive,inactive,inactive,inactive,,inactive,,inactive,inactive,inactive,inactive,,inactive,,,,
CCNC(=O)C1CC(C)CCC1C(C)C (stereo unspecified),inactive,inactive,,inactive,inactive,inactive,inactive,inactive,inactive,inactive,inactive,,inactive,inactive,inactive,,
CCOc1cc([N+](=O)[O-])c(OCC)cc1N1CCOCC1,inactive,,inactive,,inactive,inactive,,inactive,inactive,inactive,inactive,,inactive,,,inactive,inactive
Cc1ccccc1C(=O)Nc1ccc(C(=O)N2CCCC(N(C)C)c3ccccc32)cc1 (stereo unspecified),inactive,inactive,,,inactive,inactive,,inactive,inactive,inactive,inactive,,inactive,,,,
Nc1ccc2cc(S(=O)(=O)O)cc(O)c2c1,inactive,inactive,,,inactive,inactive,inactive,inactive,,inactive,,inactive,,inactive,inactive,inactive,
C=CCCCCCCCCCCCC,inactive,inactive,,inactive,inactive,inactive,inactive,inactive,inactive,inactive,inactive,inactive,inactive,,,,
CC1(CO)CN(c2ccccc2)NC1=O (stereo unspecified),inactive,inactive,,,inactive,inactive,inactive,inactive,,inactive,,,inactive,,,inactive,
C[C@@H](Oc1ccc(CNC(=O)c2cccnc2Oc2ccc3c(c2)OCO3)c(F)c1)C(=O)O,inactive,inactive,,,inactive,inactive,inactive,inactive,,inactive,inactive,inactive,inactive,inactive,inactive,,
OCCCCC(O)CO (stereo unspecified),11.6 µM (active),inactive,,inactive,inactive,inactive,,inactive,inactive,inactive,inactive,,inactive,inactive,inactive,,
CNS(=O)(=O)CCc1ccc2[nH]cc(C3CCN(C)CC3)c2c1,inactive,inactive,,,inactive,inactive,inactive,inactive,inactive,,inactive,inactive,,,,,
